For one experiment, the system named is Es-2. The experiment can be described thus: Primary qHTS to identify gynecologic anti-cancer compounds using libraries of approved drugs and bioactive compounds (AID 1345084). Also: nearly all actives have a fitted effect of over 55% in size. The following applies: Gynecologic cancer cell panel viability, ATPlite luminescence, 48 h; series mostly up to 57.5 µM. The method in brief: (§1)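 Measured: luminescence after ATPlite addition (15 min, RT). Exposure: 48 h, 37 C, 5% CO2.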

The test system of the next experiment is HeLa. The experiment is described as above. The settings on record: Gynecologic cancer cell panel viability, ATPlite luminescence, 48 h; series mostly up to 57.5 µM. The method in brief: as §1
The test system of another experiment is Hek293T. The description is as above. The settings on record: Gynecologic cancer cell panel viability, ATPlite luminescence, 48 h, control line for the selectivity index; series mostly up to 57.5 µM. The method in brief: as §1
For another experiment, the system named is JEG-3. Described as above. The following applies: Gynecologic cancer cell panel viability, ATPlite luminescence, 48 h; series mostly up to 57.5 µM. The method in brief:
as §1

A further experiment relates to OV90. The experiment is described as above. The following applies: Gynecologic cancer cell panel viability, ATPlite luminescence, 48 h; series mostly up to 57.5 µM. A digest of the protocol:
as §1

Another experiment deals with PA-1. Described as above. The settings on record: Gynecologic cancer cell panel viability, ATPlite luminescence, 48 h; series mostly up to 57.5 µM. A digest of the protocol:
as §1

For the next experiment, the system named is SKOV3. The description is as above. The following applies: Gynecologic cancer cell panel viability, ATPlite luminescence, 48 h; series mostly up to 57.5 µM. A digest of the protocol: as §1
The test system of another experiment is Tov-21-G. The description is as above. The settings on record: Gynecologic cancer cell panel viability, ATPlite luminescence, 48 h; series mostly up to 57.5 µM. A digest of the protocol: as §1
In another experiment the test system is Tov112D. Described as above. The settings on record: Gynecologic cancer cell panel viability, ATPlite luminescence, 48 h; series mostly up to 57.5 µM. The method in brief:
as §1

A short description of experiment [1]: Drug repurposing screens with cells derived from glioblastoma tumor samples (AID 1345199). Also: nearly all actives have a fitted effect of over 40% in size. Also: potency is read from the fitted curve at half-maximal effect. The settings on record: GBM patient neurospheres viability, ATP luminescence, 48 h. A digest of the protocol: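 Four patient lines of CD133+ GBM neurospheres were screened at several concentrations; hits were retested in those lines plus three slower-growing GBM lines, using 48-hour treatment and ATP-based viability.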

Where [2] appears, read: at 45.9 µM (top of the series), tumour line B.
Setting [3] is: at 45.9 µM (top of the series), tumour line D.
Setting [4] is: at 46 µM (top of the series), tumour line A.
Where [5] appears, read: at 46.1 µM (top of the series), tumour line C.

Where “and” joins values, the source holds several entries; their conditions need not be identical. Identical values can stand only once. Results filed as inconclusive are left out. The source holds several records for some structures; these can differ, active in one and inactive in another. Unmarked numbers belong to inactive results. Calls of active or inactive are those of the source. Calls follow the shape of the dose curve; as a rule, active = well fitted curve in the direction sought with a large enough effect; inconclusive = small, poorly fitted or top-dose-only effect, or another doubt; inactive = no such curve, though single readings can be large; an effect the other way counts as inactive or inconclusive.
% is scaled to controls: 0 for no effect and ±100 for the full control effect.

In the case of `CC(S)C(=O)NCC(=O)O` (configuration not stated), the Potency entry in the experiment on Es-2, in the experiment on HeLa, in the experiment on Hek293T, in the experiment on JEG-3, with OV90 and in the experiment with PA-1 was “inactive” throughout. Further, the Potency result in the experiment with SKOV3, in the experiment on Tov-21-G and in the experiment on Tov112D was “inactive” throughout. Besides, the activity, negative = cell killing was -0.523% in [1] (setting [2]), -24.6% in [1] (setting [3]), -28.9% in [1] (setting [4]) and -4.37% in experiment [1] (setting [5]).
For `CC(C)c1nc(CN(C)C(=O)N[C@H](C(=O)N[C@@H](Cc2ccccc2)C[C@H](O)[C@H](Cc2ccccc2)NC(=O)OCc2cncs2)C(C)C)cs1`, the Potency result with Es-2, with HeLa, in the experiment with Hek293T, with JEG-3, with OV90 and in the experiment on PA-1 was “inactive” throughout. The Potency result in the experiment on SKOV3, with Tov-21-G and in the experiment with Tov112D was “inactive” throughout. Besides, the activity, negative = cell killing is -7.95% and -4.95% in experiment [1] (setting [2]); -23.9% and -23.8% in experiment [1] (setting [3]); -26.2% and -16% in [1] (setting [5]). Further, the Potency in [1] (tumour line A) is 17.8 µM (active).
Regarding `N=C(N)c1ccc2cc(OC(=O)c3ccc(N=C(N)N)cc3)ccc2c1`, the Potency result in the experiment with Es-2, in the experiment with HeLa, with Hek293T, with JEG-3, with OV90 and in the experiment on PA-1 was “inactive” each time. In addition, the Potency entry with Tov-21-G and with Tov112D was “inactive” throughout. The activity, negative = cell killing in experiment [1] (setting [2]) was -0.17%; in [1] (setting [3]), -17%; in experiment [1] (setting [5]), 10%.
With `O=C(NCC1CCCCN1)c1cc(OCC(F)(F)F)ccc1OCC(F)(F)F` (configuration not stated), the Potency entry in the experiment with Es-2, with HeLa, in the experiment on Hek293T, in the experiment on JEG-3, in the experiment with OV90 and with PA-1 was “inactive” each time. Further, the Potency result in the experiment on Tov-21-G and in the experiment with Tov112D was “inactive” each time. For the same compound, the activity, negative = cell killing in experiment [1] (setting [4]) was 20.5%; in [1] (setting [5]), -6.86%.
In the case of `c1cnc2cc3c(cc2n1)C1CNCC3C1`, the Potency result with Es-2, in the experiment on HeLa, in the experiment with Hek293T, with JEG-3, with OV90 and with PA-1 was “inactive” throughout. The Potency result in the experiment with SKOV3, in the experiment with Tov-21-G and in the experiment on Tov112D was “inactive” each time. Besides, the activity, negative = cell killing in experiment [1] (at 99.2 µM (top of the series), tumour line C) is 7.09%; in experiment [1] (at 108 µM (top of the series), tumour line A), -15.8%; in [1] (at 108 µM (top of the series), tumour line B) it was -8.07%; in experiment [1] (at 108 µM (top of the series), tumour line D), -25.1%.
As to `CC(C)[C@H](N)C(=O)OCCOCn1cnc2c(=O)[nH]c(N)nc21`, the Potency result in the experiment on Es-2, with HeLa, in the experiment on Hek293T, in the experiment on JEG-3, with OV90 and in the experiment with PA-1 was “inactive” throughout. For the same compound, the Potency entry in the experiment on SKOV3, in the experiment with Tov-21-G and with Tov112D was “inactive” throughout. For the same compound, the results for the activity, negative = cell killing in experiment [1] (setting [2]), in experiment [1] (setting [3]) and in experiment [1] (setting [5]) were -5.53%, -4.6% and 14.5%, respectively.
As to `CCCCC(CC)COC(=O)C(C#N)=C(c1ccccc1)c1ccccc1` (configuration not stated), the Potency entry in the experiment on Es-2, in the experiment with HeLa, in the experiment with Hek293T, in the experiment with JEG-3, in the experiment on OV90 and with PA-1 was “inactive” each time. Also, the Potency result in the experiment on SKOV3, with Tov-21-G and in the experiment with Tov112D was “inactive” throughout. Moreover, the activity, negative = cell killing in experiment [1] (setting [5]) is -18.1%. The Potency in experiment [1] (tumour line A) is 7.08 µM (active); in experiment [1] (tumour line D) it was 10 µM (active).
In the case of `C=CCc1cc(OC)c(O)c(C(=O)NCCO)c1`, the Potency entry in the experiment with Es-2, in the experiment with HeLa, in the experiment with Hek293T, in the experiment with JEG-3, in the experiment on OV90 and with PA-1 was “inactive” each time. Further, the Potency entry with SKOV3, in the experiment on Tov-21-G and in the experiment on Tov112D was “inactive” throughout. Besides, the activity, negative = cell killing in experiment [1] (setting [2]) is -18.2%; in [1] (setting [3]) it was -1.66%; in [1] (setting [5]) it was 2.37%.
With `COC(=O)N[C@H](C(=O)N[C@@H](Cc1ccccc1)[C@@H](O)CN(Cc1ccc(-c2ccccn2)cc1)NC(=O)[C@@H](NC(=O)OC)C(C)(C)C)C(C)(C)C`, the Potency entry in the experiment with Es-2, in the experiment with HeLa, in the experiment on Hek293T, in the experiment on JEG-3, in the experiment on OV90 and in the experiment with PA-1 was “inactive” in each case. Besides, the Potency entry in the experiment on SKOV3, in the experiment with Tov-21-G and with Tov112D was “inactive” throughout. Besides, the activity, negative = cell killing was -0.919% in experiment [1] (setting [2]), -29.7% in [1] (setting [3]) and 8.04% in experiment [1] (setting [5]). Besides, the Potency in experiment [1] (tumour line A) is 11.2 µM (active).
Turning to `COCCCN1CCC(NC(=O)c2cc(Cl)c(N)c3c2OCC3)CC1`, the Potency entry in the experiment with Es-2, with HeLa, with Hek293T, in the experiment with JEG-3, in the experiment on OV90 and in the experiment with PA-1 was “inactive” throughout. Moreover, the Potency result in the experiment on Tov-21-G and in the experiment on Tov112D was “inactive” each time.
Regarding `CC1(C)CCC(C)(C)c2cc(NC(=O)c3ccc(C(=O)O)cc3)ccc21`, the Potency result in the experiment with Es-2, in the experiment on HeLa, in the experiment on Hek293T, with JEG-3, in the experiment with OV90 and in the experiment on PA-1 was “inactive” in each case. Further, the Potency result with Tov-21-G and in the experiment with Tov112D was “inactive” each time. For the same compound, the activity, negative = cell killing in [1] (setting [2]) was -10.2%; in experiment [1] (setting [3]) it was -17.2%; in experiment [1] (setting [4]), -36.1%.
Regarding `Cc1cc2c(s1)Nc1ccccc1N=C2N1CCN(C)CC1`, the Potency result in the experiment with Es-2, in the experiment with HeLa, in the experiment with Hek293T, with JEG-3, in the experiment on OV90 and with PA-1 was “inactive” each time. Also, the Potency entry in the experiment on SKOV3, with Tov-21-G and in the experiment with Tov112D was “inactive” in each case. The activity, negative = cell killing was -20.2% in [1] (setting [2]), -20.6% in [1] (setting [3]) and -6.39% in experiment [1] (setting [5]). In [1] (tumour line A), the Potency was 12.6 µM (active).
For `Cc1cccc(C)c1OCC(=O)N[C@@H](Cc1ccccc1)[C@@H](O)C[C@H](Cc1ccccc1)NC(=O)[C@H](C(C)C)N1CCCNC1=O`, the Potency entry in the experiment on Es-2, with HeLa, in the experiment with Hek293T, in the experiment on JEG-3, in the experiment on OV90 and with PA-1 was “inactive” in each case. For the same compound, the Potency result with SKOV3, with Tov-21-G and with Tov112D was “inactive” each time. The activity, negative = cell killing is -15.7% in [1] (setting [2]), -27.5% in [1] (setting [3]) and -29% in experiment [1] (setting [5]). Besides, in [1] (tumour line A), the Potency was 10 µM (active).
Consider `CCC(C)(Oc1ccc(C2(c3ccc(OC(C)(CC)C(=O)O)cc3)CCCCC2)cc1)C(=O)O` (configuration not stated), for which the Potency entry with Es-2, in the experiment with HeLa, with Hek293T, in the experiment on JEG-3, in the experiment with OV90 and in the experiment on PA-1 was “inactive” throughout. Further, the Potency result in the experiment on SKOV3, in the experiment on Tov-21-G and with Tov112D was “inactive” each time. Moreover, the activity, negative = cell killing in experiment [1] (setting [2]) is -15.2%; in [1] (setting [3]) it was -12.5%; in experiment [1] (setting [4]) it was -6.69%; in experiment [1] (setting [5]), -24.8%.

The record behind these values is PubChem BioAssay (NCATS).
